Laboratory results from PubChem BioAssay (Tox21).
Inconclusive results are not listed. Active and inactive are the calls of the source. Unless noted, calls follow the shape of the dose curve; as a rule, active = well fitted curve in the direction sought with a large enough effect in the repeat runs; inconclusive = weak or mixed curves; inactive = no such curve, though single readings can be large; an effect the other way counts as inactive or inconclusive.

What was measured:
[1] = qHTS assay for small molecule agonists of the p53 signaling pathway (AID 651631; calls by dose curve; also: nearly all actives have a fitted effect of over 15% in size)
Outline: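 Agonist mode screen using a stably integrated beta-lactamase gene under p53 response elements in HCT-116 cells. Compound exposure lasts 16 h at 37 °C; fluorescence intensity is measured following 2 h FRET substrate loading.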

[2] = qHTS assay for small molecules that induce genotoxicity in human embryonic kidney cells expressing luciferase-tagged ATAD5 (AID 651632); also: nearly all actives have a fitted effect of over 15% in size
Outline: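 Concentration-response screen for ATAD5 upregulation in HEK293T luciferase reporter cells; 16 hr treatment at 37C, then luminescence after 30 min with Amplite at room temperature.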

[3] = qHTS assay for small molecule agonists of the p53 signaling pathway - cell viability (AID 651633; calls by dose curve;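 also: p53RE-bla HCT reporter cells with a stable beta-lactamase p53 reporter; series mostly up to about 83 µM; nearly all actives have a fitted effect of over 30% in size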)
Outline: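 p53RE-bla cells were treated with compound for 16 hours at 37 C. Cytotoxicity was then measured as CellTiter-Glo luminescence after 30 min at room temperature.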

[4] = qHTS assay for small molecules that induce genotoxicity in human embryonic kidney cells expressing luciferase-tagged ATAD5 - cell viability (AID 651634; calls by dose curve; also: nearly all actives have a fitted effect of over 25% in size)
Outline: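 15.5 hr compound or vehicle exposure of HEK293T cells expressing luciferase-tagged ATAD5 at 37C; live-cell protease activity is read by fluorescence after 30 min of CellTiter-Fluor.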

[5] = qHTS assay for small molecule disruptors of the mitochondrial membrane potential - cell viability (AID 720634; calls by dose curve;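 also: human HepG2 liver cancer cells; series mostly up to about 83 µM; nearly all actives have a fitted effect of over 20% in size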)
Outline: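 In this qHTS format, HepG2 cells plated overnight were pinned with compound, incubated 1 hr, and assayed for ATP luminescence with CellTiter-Glo after m-MPI dye addition.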

[6] = qHTS assay to test for compound auto fluorescence at 590 nm (red) in HepG2 cells (AID 720674)
Outline: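 HepG2 cells, 2,000 per well in MEM with 10% FBS, attached overnight at 37 C, then got 23 nL compound or DMSO. After 1 hr at 37 C, 5% CO2, red fluorescence was read at 540/590 nm against Rose Bengal sodium as reference.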

[7] = qHTS assay to test for compound auto fluorescence at 535 nm (green) in HepG2 cells (AID 720675)
[8] = qHTS assay to test for compound auto fluorescence at 460 nm (blue) in HEK293 cells (AID 720678)
Outline: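 After cell attachment (4-5 hr, 37C), compounds were pinned onto HEK293 monolayers in 10% dialyzed FBS medium. The blue channel (405/460 nm) was read following overnight culture. Equivalency was calculated against triamterene.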

[9] = qHTS assay to test for compound auto fluorescence at 590 nm (red) in HEK293 cells (AID 720679)
Outline: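 Plates of HEK293 cells (10% dialyzed FBS) are treated with 23 nL compound or DMSO vehicle after a 4-5 hr attachment period, incubated overnight at 37C, and read for red fluorescence at 540/590nm.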

[10] = qHTS assay to test for compound auto fluorescence at 535 nm (green) in HEK293 cell free culture (AID 720682)
Outline: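 No cells present: wells hold DMEM supplemented with 10% FBS, into which compound or vehicle is pinned. Green emission is then recorded (485 nm excitation, 535 nm emission) and scaled to fluorescein.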

[11] = qHTS assay to test for compound auto fluorescence at 590 nm (red) in HepG2 cell free culture (AID 720684)
Outline: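 Auto fluorescence equivalency versus Rose Bengal sodium, red channel Ex/Em 540/590 nm; compounds in cell-free MEM/10% FBS; DMSO vehicle control.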

[12] = qHTS assay to test for compound auto fluorescence at 460 nm (blue) in HepG2 cell free culture (AID 720685)
Outline: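 Cell-free plates of MEM plus 10% FBS received 23 nL compound or DMSO vehicle; blue-channel (405/460 nm) intensity scored against triamterene as reference fluorophore.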

[13] = qHTS assay to test for compound auto fluorescence at 460 nm (blue) in HepG2 cells (AID 720687)
Outline: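 HepG2 cells in MEM with 10% FBS, attached overnight at 37 C, were exposed to compound or DMSO for 1 hr at 37 C, 5% CO2. Blue fluorescence was read at 405/460 nm, with triamterene as reference fluorophore.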

[14] = molecular target: Glucocorticoid receptor (Homo sapiens) (UniProt P04150); assay: qHTS assay to identify small molecule antagonists of the glucocorticoid receptor (GR) signaling pathway (AID 720692; active = well fitted inhibition curve with a large enough effect in the signal ratio in the repeat runs, not every such curve was filed as active; the % refers to the signal ratio)
Sequence of Glucocorticoid receptor (Homo sapiens) (P04150 whole entry, looked up): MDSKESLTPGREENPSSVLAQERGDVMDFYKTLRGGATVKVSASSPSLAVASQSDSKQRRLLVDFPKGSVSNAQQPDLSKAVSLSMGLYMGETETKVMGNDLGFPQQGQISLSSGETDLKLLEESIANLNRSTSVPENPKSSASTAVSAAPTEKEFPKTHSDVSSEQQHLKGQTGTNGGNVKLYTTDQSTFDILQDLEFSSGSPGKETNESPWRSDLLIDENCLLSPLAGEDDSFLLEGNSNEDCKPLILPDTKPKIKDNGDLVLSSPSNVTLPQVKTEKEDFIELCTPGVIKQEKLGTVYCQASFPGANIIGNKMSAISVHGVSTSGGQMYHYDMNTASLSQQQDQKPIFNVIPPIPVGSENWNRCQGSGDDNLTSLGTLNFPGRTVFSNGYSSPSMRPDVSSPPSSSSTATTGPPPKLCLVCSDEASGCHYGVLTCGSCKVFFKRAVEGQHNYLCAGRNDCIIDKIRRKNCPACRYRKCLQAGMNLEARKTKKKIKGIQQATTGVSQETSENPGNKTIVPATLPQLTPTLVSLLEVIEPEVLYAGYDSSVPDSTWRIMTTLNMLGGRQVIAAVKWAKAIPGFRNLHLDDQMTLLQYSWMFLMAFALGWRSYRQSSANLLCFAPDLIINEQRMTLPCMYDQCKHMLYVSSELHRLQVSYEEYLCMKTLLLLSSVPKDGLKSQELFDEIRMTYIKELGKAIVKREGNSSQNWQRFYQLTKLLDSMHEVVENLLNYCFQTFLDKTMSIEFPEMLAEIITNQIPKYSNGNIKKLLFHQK
Outline: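 Tox21 10K library screened in concentration-response for blockade of dexamethasone (5 nM final)-induced GRE-bla reporter activity in HeLa cells; 18 h treatment, fluorescence read.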

[15] = qHTS assay to test for compound auto fluorescence at 535 nm (green) in HEK293 cells (AID 720680)
[16] = qHTS assay to test for compound auto fluorescence at 460 nm (blue) in HEK293 cell free culture (AID 720681)
Outline: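 Compounds were added to cell-free DMEM with 10% FBS and fluorescence read directly. The blue channel used 405 nm excitation and 460 nm emission, with triamterene as the reference fluorophore.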

[17] = qHTS assay to test for compound auto fluorescence at 590 nm (red) in HEK293 cell free culture (AID 720683)
Outline: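 Cell-free wells of DMEM with 10% FBS received compound, and intrinsic fluorescence was read at excitation/emission 540/590 nm. Values expressed as equivalence to Rose Bengal sodium.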

[18] = qHTS assay to test for compound auto fluorescence at 535 nm (green) in HepG2 cell free culture (AID 720686)
[19] = molecular target: Glucocorticoid receptor (Homo sapiens) (UniProt P04150); assay: qHTS assay to identify small molecule agonists of the glucocorticoid receptor (GR) signaling pathway (AID 720691; active = well fitted activation curve with a large enough effect in the signal ratio in the repeat runs, not every such curve was filed as active; the % refers to the signal ratio)
Outline: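 Measures GR pathway activation through a GRE-beta-lactamase reporter stably integrated in HeLa cells, with 18 h compound treatment at 37 C and fluorescence detection using a FRET substrate.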
% is scaled to controls: 0 for no effect and ±100 for the full control effect.

O=C1Nc2ccccc2C1=O
inactive: Potency [1] | Potency [2] | outcome [3] | outcome [4] | outcome [5] | outcome [6] | outcome [7] | outcome [8] | outcome [9] | outcome [10] | outcome [11] | outcome [12] | outcome [13] | outcome [14]

CNCCc1ccccn1
inactive: Potency [1] | Potency [2] | outcome [3] | outcome [4] | outcome [5] | fluorescence, relative to Rose Bengal [6] 0.136% [at 18.6 µM] | fluorescence, % of triamterene [8] 0.106% [at 18.6 µM] | fluorescence, % of fluorescent control [9] 0.589% [at 18.6 µM] | fluorescence, % of fluorescein [15] -0.0419% [at 18.6 µM] | fluorescence, % of fluorescent control [16] 0.0128% [at 18.6 µM] | activity change [10] -0.037% [at 18.6 µM] | fluorescence, % of fluorescent control [17] -0.0269% [at 18.6 µM] | fluorescence, % of Rose Bengal [11] 0.0243% [at 18.6 µM] | fluorescence, % of fluorescent control [12] 0.0418% [at 18.6 µM] | fluorescence, % of fluorescein control [18] -0.0162% [at 18.6 µM] | fluorescence, % of fluorescent control [13] 0.114% [at 18.6 µM] | Potency [19] | outcome [14]

C=CC(=O)OCC[N+](C)(C)C
inactive: Potency [1] | Potency [2] | outcome [3] | outcome [4] | outcome [5] | outcome [6] | outcome [7] | outcome [8] | outcome [9] | outcome [10] | outcome [11] | outcome [12] | outcome [18] | outcome [13]

CC(C)=CCC/C(C)=C\C#N
inactive: Potency [1] | Potency [2] | outcome [3] | outcome [4] | outcome [5] | outcome [6] | outcome [7] | outcome [8] | outcome [9] | outcome [15] | outcome [10] | outcome [17] | outcome [11] | outcome [12] | outcome [13] | Potency [19]

CCOC(=O)COc1ccc2c(C)c(CCN(CC)CC)c(=O)oc2c1Cl
inactive: Potency [1] | Potency [2] | outcome [3] | outcome [4] | outcome [5] | outcome [6] | outcome [7] | outcome [8] | outcome [9] | outcome [15] | outcome [16] | outcome [10] | outcome [17] | outcome [11] | outcome [12] | outcome [18] | outcome [13]

Cc1cc(O)c(Cl)cc1C
inactive: Potency [1] | Potency [2] | outcome [3] | outcome [4] | outcome [5] | outcome [6] | outcome [7] | outcome [8] | outcome [9] | outcome [15] | outcome [16] | outcome [10] | outcome [17] | outcome [11] | outcome [12] | outcome [18] | outcome [13] | outcome [14]

Cc1ccc(O)c(C(=O)c2ccccc2)c1
inactive: Potency [1] | Potency [2] | outcome [3] | outcome [4] | outcome [5] | outcome [6] | outcome [7] | outcome [8] | outcome [9] | outcome [15] | outcome [10] | outcome [11] | outcome [18] | outcome [13]

O=C1c2ccccc2C(=O)N1CO
inactive: Potency [1] | Potency [2] | outcome [3] | outcome [4] | outcome [5] | outcome [6] | outcome [7] | outcome [8] | outcome [9] | outcome [15] | outcome [16] | outcome [10] | outcome [11] | outcome [18] | outcome [13] | Potency [19] | outcome [14]

CN(C)CCCN(C)C
inactive: activation [1] 3.19% [at 8.3 µM] | activation [2] -0.426% [at 8.08 µM] | activity change, negative = cytotoxicity [3] 10.5% [at 8.08 µM] | activity, negative = cytotoxicity [4] 29.6% [at 8.08 µM] | activity change, negative = cytotoxicity [5] 7.6% [at 8.08 µM] | fluorescence, relative to Rose Bengal [6] -1.07% [at 3.72 µM] | fluorescence, % of fluorescein control [7] -0.223% [at 3.72 µM] | fluorescence, % of triamterene [8] -0.32% [at 3.72 µM] | fluorescence, % of fluorescent control [9] -0.954% [at 3.72 µM] | fluorescence, % of fluorescein [15] -0.137% [at 3.72 µM] | fluorescence, % of fluorescent control [16] -0.55% [at 3.72 µM] | activity change [10] -0.2% [at 3.72 µM] | fluorescence, % of fluorescent control [17] -0.816% [at 3.72 µM] | fluorescence, % of Rose Bengal [11] -0.0354% [at 3.72 µM] | fluorescence, % of fluorescent control [12] -0.358% [at 3.72 µM] | fluorescence, % of fluorescent control [13] -0.76% [at 3.72 µM] | activity change, negative = inhibition [14] 10.4% [at 7.04 µM]

Clc1cc(Cl)c(Cl)c(Cl)c1Cl
inactive: Potency [1] | Potency [2] | outcome [3] | outcome [4] | outcome [5] | outcome [6] | outcome [7] | outcome [8] | outcome [9] | outcome [15] | outcome [16] | outcome [10] | outcome [17] | outcome [11] | outcome [12] | outcome [18] | outcome [13] | Potency [19] | outcome [14]

CC(=O)Oc1ccc(C(C)=O)cc1
inactive: Potency [1] | Potency [2] | outcome [3] | outcome [4] | outcome [5] | outcome [6] | outcome [7] | outcome [8] | outcome [9] | outcome [15] | outcome [16] | outcome [10] | outcome [17] | outcome [11] | outcome [18] | outcome [13]

O=c1[nH]c(=O)c2cn[nH]c2[nH]1
inactive: Potency [1] | Potency [2] | outcome [3] | outcome [4] | outcome [5] | outcome [6] | outcome [7] | outcome [8] | outcome [9] | outcome [16] | outcome [10] | outcome [11] | outcome [12] | outcome [18] | outcome [13] | Potency [19] | outcome [14]

CCN1CCN(C(=O)N[C@@H](C(=O)N[C@@H]2C(=O)N3C(C(=O)O)=C(CSc4nnnn4C)CS[C@H]23)c2ccc(O)cc2)C(=O)C1=O
inactive: Potency [1] | Potency [2] | outcome [3] | outcome [4] | outcome [5] | outcome [6] | outcome [7] | outcome [8] | outcome [9] | outcome [15] | outcome [16] | outcome [10] | outcome [17] | outcome [11] | outcome [12] | outcome [18] | outcome [13]

C=C(C)C(=O)OCCCC
inactive: Potency [1] | Potency [2] | outcome [3] | outcome [4] | outcome [5] | outcome [6] | outcome [7] | outcome [8] | outcome [9] | outcome [15] | outcome [16] | outcome [10] | outcome [17] | outcome [11] | outcome [12] | outcome [18] | outcome [13]

Cc1cc(C)c(N)c(Cl)c1
inactive: Potency [1] | Potency [2] | outcome [3] | outcome [4] | outcome [5] | outcome [6] | outcome [7] | outcome [8] | outcome [9] | outcome [15] | outcome [16] | outcome [10] | outcome [17] | outcome [11] | outcome [12] | outcome [18] | outcome [13] | Potency [19] | outcome [14]
